Measured values taken from PubChem BioAssay (NCATS).
Results filed as inconclusive are left out. The source made the active and inactive calls. Unless noted, calls follow the shape of the dose curve; as a rule, active = well fitted curve in the direction sought with a large enough effect; inconclusive = small, poorly fitted or top-dose-only effect, or another doubt; inactive = no such curve, though single readings can be large; an effect the other way counts as inactive or inconclusive.

Experiments:
[1] = HPAF-II Cancer Cell Toxicity qHTS against the NCATS CANVASS Library (AID 1347346); also: nearly all actives have a fitted effect of over 55% in size; also: potency is read from the fitted curve at half-maximal effect
Outline: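 Cytotoxicity read-out was CellTiter-Glo luminescence after 72 h at 37 degrees C exposure of HPAF-II cells (1000/well) to compounds in an 11-point titration.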

[2] = qHTS for H2AX Agonists against the NCATS CANVASS Library (AID 1347378);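 also: phospho-H2AX S139 level in CHO-K1 lysates by TR-FRET emission ratio; 0% is about no effect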
Outline: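 Following overnight seeding, CHO-K1 cells are incubated with a concentration series of compound for 3 hr at 37C (final DMSO 0.76%). Cells are then lysed, detection antibodies added, and emission ratio 665/620 nm recorded after 24 hr at room temperature.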

[3] = qHTS for Activators of p53 Stress Response Pathway screened against the NCATS CANVASS Library (AID 1347388); also: potency is read from the fitted curve at half-maximal effect
Outline: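 p53RE-bla HCT-116 cells (4000/well) were plated 5 h at 37C, exposed to compounds for 16 h at 37C over an 11-point concentration series, then loaded with CCF4 for 2 h at room temperature; 460/530 nm emission ratio read.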

[4] = U-118MG Cancer Cell Toxicity qHTS against the NCATS CANVASS Library (AID 1347351); also: % is scaled to controls: 0 for no effect and ±100 for the full control effect
Outline: (§1)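 Viability was assessed by adding CellTiter-Glo reagent to treated cultures and reading luminescence after 15min at room temperature. Treatment lasted 72 h at 37 degrees C/5% CO2, using an 11-point series on 1000 cells/well.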

[5] = KB-8-5-11 Cancer Cell Toxicity qHTS against the NCATS CANVASS Library (AID 1347364); also: nearly all actives have a fitted effect of over 75% in size; also: potency is read from the fitted curve at half-maximal effect
Outline: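 Viability read as CellTiter-Glo luminescence after 72 h at 37 °C, 5% CO2. 11-point compound series on 500 KB-8-5-11 cells/well in DMEM/10% FBS. Follow-up plating included 1 uM tariquidar in the medium.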

[6] = Viability qHTS for inhibitors of the SERCaMP assay screened against the NCATS CANVASS Library (AID 1347400); also: nearly all actives have a fitted effect of over 70% in size; also: potency is read from the fitted curve at half-maximal effect
Outline: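 CellTiter-Glo luminescence measured cytotoxicity after 48 h at 37C of compound treatment (11-point series). Cells were SH-SY5Y-GLuc SERCaMP MJH297 derivatives, seeded at 1000 per well 4 h beforehand.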

[7] = COV-362 Cancer Cell Toxicity qHTS against the NCATS CANVASS Library (AID 1347352); also: % is scaled to controls: 0 for no effect and ±100 for the full control effect
Outline: (§2)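 Toxicity was measured as CellTiter-Glo luminescence after 72 h exposure to an 11-point compound series. Compound was added to 1000 cells/well 4 h after seeding.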

[8] = Secretion counterscreen for inhibitors of the SERCaMP assay screened against the NCATS CANVASS Library (AID 1347390);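 also: light from luciferase secreted into medium read as a measure of general secretion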; also: potency is read from the fitted curve at half-maximal effect; as to activity change, negative = inhibition: % is scaled to controls: 0 for no effect and ±100 for the full control effect
Outline: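 Counterscreen identifying compounds that disrupt secretion, using SH-SY5Y cells with a constitutively secreted Gaussia luciferase reporter. A 20 h compound exposure (top 77 uM) precedes luminescent detection with coelenterazine.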

[9] = UWB1.289 Cancer Cell Toxicity qHTS against the NCATS CANVASS Library (AID 1347347); also: nearly all actives have a fitted effect of over 60% in size; also: potency is read from the fitted curve at half-maximal effect
Outline: as §1

[10] = Panc-1005 Cancer Cell Toxicity qHTS against the NCATS CANVASS Library (AID 1347349); also: nearly all actives have a fitted effect of over 60% in size; also: potency is read from the fitted curve at half-maximal effect
Outline: as §1

[11] = MCF7 Cancer Cell Toxicity qHTS against the NCATS CANVASS Library (AID 1347369)
Outline: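 Cytotoxicity is measured by ATP content: MCF7 cells at 500 per well receive an 11-point compound series and, after 72 hr at 37C, are lysed with CellTiterGlo for luminescence.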

[12] = OV-SAHO Cancer Cell Toxicity qHTS against the NCATS CANVASS Library (AID 1347348); also: nearly all actives have a fitted effect of over 55% in size; also: potency is read from the fitted curve at half-maximal effect
Outline: as §1

[13] = Vero-766 cells viability qHTS against the NCATS CANVASS Library: Counterscreen for Zika virus inhibition assay (AID 1347394); also: nearly all actives have a fitted effect of over 60% in size; also: potency is read from the fitted curve at half-maximal effect
Outline: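 This cytotoxicity counterscreen uses African green monkey Vero 766 cells in the absence of Zika virus. Compounds are incubated with cells for 72 h, and ATP-based luminescence reports viability.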

[14] = SDT Cancer Cell Toxicity qHTS against the NCATS CANVASS Library (AID 1347365); also: nearly all actives have a fitted effect of over 60% in size; also: potency is read from the fitted curve at half-maximal effect
Outline: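 Cytotoxicity taken from CellTiterGlo ATP luminescence after 72 hr at 37C, 5% CO2. Canine glioma line SDT, 500 cells/well, treated at 11 concentrations; bortezomib dose series as control.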

[15] = HEK-293 Cancer Cell Toxicity qHTS against the NCATS CANVASS Library (AID 1347355); also: nearly all actives have a fitted effect of over 65% in size; also: potency is read from the fitted curve at half-maximal effect
Outline: as §2

[16] = qHTS for Antimalaria activity screened against the NCATS CANVASS Library (AID 1347380); also: nearly all actives have a fitted effect of over 40% in size; also: potency is read from the fitted curve at half-maximal effect;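 as to activity change, negative = inhibition: Plasmodium falciparum strain Dd2 asexual parasites grown in red blood cells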
Outline: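 SYBR Green fluorescence at 485/535 nm was read 18 hr after lysis. This followed a 72 hr incubation at 37C in 5% O2, 5% CO2 of Dd2-infected erythrocytes (0.3% parasitemia, 2.5% final hematocrit) with compounds titrated over 11 concentrations.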

[17] = target: Calcium and integrin-binding protein 1 (Homo sapiens) (UniProt Q99828); experiment: Primary qHTS for Identification of Calcium Integrin Binding Protein 1 (CIB1) Competitor (AID 1508620);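 also: GST tagged CIB1 binding a fluorescein labelled alphaIIb integrin peptide tracer; top concentration of the series differs between compounds; % is scaled to controls: 0 for no effect and ±100 for the full control effect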
Outline: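 Fluorescence polarization competition: CIB1-GST (1 uM final) preincubated with compound 15 min at room temperature, then FITC-labeled alphaIIb peptide (100 nM final) added for another 15 min. Polarization read at Ex 480/Em 540.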

[18] = NCATS anti-infectives library activity on the primary C. elegans qHTS viability assay (AID 1745855; calls by dose curve; also: potency is read from the fitted curve at half-maximal effect)
Outline: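 GFP read-out by 488 nm laser cytometry at day 0, 3 and 7, gated on object perimeter, area and peak intensity, scored viability of PE254-GFP-FLuc worms exposed to compound in S medium with bacterial capsules at 21 °C.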

[19] = qHTS Assay for Lipid Storage Modulators (AID 1519; calls by dose curve); details: Drosophila S3 cells, BODIPY lipid droplet/cell ratio, laser cytometry, cells loaded with oleic acid
Outline: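 Cells seeded at 5,000 per well were treated with compounds over a concentration series and loaded with oleic acid (400 uM, as added). Lipid droplet fluorescence (488 nm excitation, 500-530 nm channel) was read by laser-scanning cytometry and normalized to 20 uM Triacsin C.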

Calcium and integrin-binding protein 1 (Homo sapiens), sequence (Q99828 whole entry, looked up): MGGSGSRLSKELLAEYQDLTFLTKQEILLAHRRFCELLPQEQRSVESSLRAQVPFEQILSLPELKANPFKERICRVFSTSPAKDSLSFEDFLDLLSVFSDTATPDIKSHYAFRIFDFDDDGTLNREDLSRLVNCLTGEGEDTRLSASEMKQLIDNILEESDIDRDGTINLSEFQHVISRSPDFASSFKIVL

CC(C)[C@@H]1CC(=O)c2coc3c2[C@H]1C[C@@H](C)C3=O
inactive: Potency [1] | Potency [2] | Potency [3]

COc1ccc([C@@H]2c3cc4c(cc3C[C@H](C)C2C)OCO4)cc1OC (stereo not given in full)
inactive: Potency [4] | Potency [2]
active: Potency [5] 3.72 µM | Potency [3] 7.41 µM | Potency [6] 27 µM

COc1ccc([C@@H]2c3cc4c(cc3C(=O)[C@H](C)C2C)OCO4)cc1OC (stereo not given in full)
inactive: Potency [7] | Potency [2] | Potency [8]
active: Potency [5] 16.6 µM | Potency [3] 11.7 µM

CC[C@H]1[C@@H](C)[C@@H](c2cc(OC)c(OC)cc2OC)[C@H](C)[C@@H](c2cc(OC)c(OC)cc2OC)[C@@]12C=C(OC)C(=O)C=C2OC
inactive: Potency [11]
active: Potency [1] 21.1 µM | Potency [9] 23.6 µM | Potency [10] 16.8 µM | Potency [5] 29.6 µM

COc1cc2c(cc1OC)[C@@H](c1ccc3c(c1)OCO3)C(C)[C@@H](C)C2=O (stereo not given in full)
inactive: Potency [12] | Potency [10] | Potency [4] | Potency [7] | Potency [11] | Potency [2] | Potency [3] | Potency [8] | Potency [13] | Potency [6]

COC(=O)[C@@]1(C)CCC[C@]2(C)c3cc(OC)ccc3CC[C@@H]12
inactive: Potency [9] | Potency [12] | Potency [10] | Potency [4] | Potency [7] | Potency [14] | Potency [11] | Potency [2] | Potency [3] | Potency [13] | Potency [6]

O[C@H]1C=C2[C@H]3CN(Cc4cc5c(cc43)OCO5)[C@H]2C[C@@H]1O
active: Potency [15] 5.26 µM | Potency [5] 10.5 µM | Potency [14] 7.43 µM | Potency [16] 5.29 µM
inactive: Potency [11] | Potency [2] | Potency [3]

C[C@H](c1cnc(N)[nH]1)c1ccc(O)c2[nH]cc(-c3cnc(-c4c[nH]c5ccccc45)c(=O)[nH]3)c12
inactive: Potency [9] | Potency [10] | Potency [4] | Potency [7] | Potency [5] | Potency [2] | Potency [8] | Potency [13] | Potency [6]

O=C(/C=C\n1cnc(-c2cc(C(F)(F)F)cc(C(F)(F)F)c2)n1)NNc1cnccn1
inactive: Potency [17]
active: Potency [18] 25.8 µM

C=C[C@@](C)(O)CC[C@@H]1[C@@]2(C)CCCC(C)(C)[C@@H]2CC[C@@]1(C)O
-21.7%: max response ([19]; measured here: lipid channel max response)
inactive: activity change, negative = inhibition ([19]; at 57.5 µM (top of the series)) -12.3% | Potency [12] | Potency [7] | Potency [13] | Potency [6]
-15%: max response ([19]; measured here: cell count channel max response)

C/C(=C\[C@H](C)C(=O)C[C@H](O)CC1CC(=O)NC(=O)C1)[C@@H]1OC(=O)CCCC/C=C/[C@@H](O)C[C@@H]1C
active: Potency [9] 9.41 µM | Potency [14] 2.35 µM
inactive: Potency [5] | Potency [11]

C/C1=C/[C@@H](C)[C@H](O)C/C=C/CC/C=C/C(=O)O[C@@H]1[C@H](C)C(=O)CCCC1CC(=O)NC(=O)C1
active: Potency [15] 20.9 µM | Potency [14] 5.26 µM
inactive: Potency [11] | Potency [16] | Potency [3]

O=C1CCC(=O)N(O)CCCCCNC(=O)CCC(=O)N(O)CCCCCNC(=O)CCC(=O)N(O)CCCCCN1
inactive: Potency [5] | Potency [3] | Potency [8]
active: Potency [1] 7.49 µM | Potency [12] 11.8 µM | Potency [10] 8.41 µM | Potency [14] 4.18 µM | Potency [16] 4.72 µM

CC1=C[C@H]2[C@H]3C(=O)C(c4ccc(O)cc4)=C[C@@]3(c3ccc(O)cc3)[C@@H]1C(=O)[C@]2(C)O
inactive: Potency [12] | Potency [2]
active: Potency [15] 0.235 µM | Potency [5] 3.72 µM | Potency [14] 0.209 µM | Potency [16] 0.0019 µM | Potency [6] 0.48 µM

C/C=C1/C2=CCCN3C(=O)O[C@H]([C@H]1O)[C@H]23
inactive: Potency [1] | Potency [10] | Potency [4] | Potency [14] | Potency [13] | Potency [6]

C[C@H](CCC(O)C(C)(O)CO)[C@@]1(O)CC[C@@]2(C)C3=C(CC[C@@]21C)[C@@]1(C)CCC(OC(=O)CCC(=O)O)C(C)(C)[C@@H]1CC3 (stereo not given in full)
inactive: Potency [12] | Potency [10] | Potency [4] | Potency [15] | Potency [5] | Potency [14] | Potency [3] | Potency [8] | Potency [6]
active: Potency [13] 29.5 µM

C=C1C[C@H]2O[C@@H]3[C@@H]4[C@H](CC[C@@](C)(O)[C@@H]42)[C@H](C)COC3(C)[C@@H](OC(=O)CCCCCCC)C[C@H]1O (stereo not given in full)
active: Potency [16] 0.0059 µM
inactive: Potency [4] | Potency [8] | Potency [6]

C=C1C[C@H]2O[C@@H]3[C@@H]4[C@H](CC[C@@](C)(O)[C@@H]42)[C@H](C)COC3(C)[C@@H](OC(=O)CCCCCCC)CC1=O (stereo not given in full)
active: Potency [9] 18.8 µM | Potency [12] 18.8 µM | Potency [15] 14.8 µM | Potency [14] 23.5 µM | Potency [8] 48.4 µM
inactive: Potency [11] | Potency [2]
